# Screening results from PubChem BioAssay.
# Pf growth 96h = P. falciparum growth inhibition at 96 hours; 6.9% of 320,000 active; P. falciparum luciferase reporter growth, 96 h; Potency, µM (top dose mostly 28.7 µM), without a hit: at the highest dose activity change, negative = inhibition, most hits filed as inhibitors; AID 504834; note: potency is the fitted concentration of half-maximal effect; % is set by controls: 0 for no effect and ±100 for the full control effect
#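 96 h incubation, 37 C, 5% CO2, of luciferase-reporter P. falciparum-infected RBCs (2% hematocrit, 0.05% parasitemia final) with test compounds; endpoint luminescence.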
# SARS PLpro yeast = SARS-CoV PLP inhibition in yeast | S. cerevisiae expressing SARS-CoV PLpro, growth rescue | Potency, µM (highest dose often 32.9 µM), inactives show top-dose activity, positive = growth rescue, actives largely listed as activators | 0.19% of 330,000 active | AID 485353; calls by dose curve; note: potency is the fitted concentration of half-maximal effect; 0% is about no effect; nearly all actives have a fitted effect of over 55% in size
# NS1 function inh = inhibitors of influenza NS1 protein function; AID 2326; 0.4% of 270,000 active; Potency, µM (series often up to 46.1 µM), for the others: at the highest dose activity, positive = more growth; calls by dose curve; note: potency is the fitted concentration of half-maximal effect; actives are rising curves; nearly all actives have a fitted effect of over 50% in size
#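 OD600 was taken as the measure of yeast growth restored by compound in an NS1-expressing S. cerevisiae strain. Cells had been washed out of glucose medium and diluted 1:100 into galactose -URA medium, pH 6.0.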
# CHX counter = counter-screen for Shiga toxin inhibitors: cycloheximide protein synthesis inhibition. cell reporter, cycloheximide protein synthesis inhibition counterscreen. max response, %. 12% of 300,000 active. AID 2314; in the data active = max response mostly above about 13%, no sharp cut-off; inactive = mostly below about 14%; note: read at 38.3 µM for the half of the compounds with a filed dose; 0% is about no effect
# Shiga toxin inh = inhibitors of Shiga toxin in Vero cells. Vero cells, Shiga toxin protein synthesis inhibition reporter. inhibition, % at 38.7 µM. 9.2% of 290,000 active; in the data active = inhibition mostly above about 28%, no sharp cut-off; inactive = mostly below about 43%; note: 0% is about no effect
# Pf growth 48h = P. falciparum growth inhibition at 48 hours (one generation) | P. falciparum luciferase growth in erythrocytes, 48 h | Potency, µM (highest dose often 28.7 µM), inactives show at the highest dose activity change, negative = inhibition, most hits filed as inhibitors | 5.9% of 310,000 active | AID 504832; note: potency is the fitted concentration of half-maximal effect; % is set by controls: 0 for no effect and ±100 for the full control effect
#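 Luminescence readout; reporter = integrated firefly luciferase in P. falciparum. RBC culture at 2% hematocrit, 0.1% parasitemia final, 37 C/5% CO2; decreased signal taken as growth inhibition.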
# * = called active by the depositor; ? = inconclusive; / = no result given; [ ] = another dose, or the depositor's remark. An excerpt weighted towards active compounds, which were near 21% of everything screened. Unless noted, calls come from the whole dose curve; as a rule, active = well fitted inhibition curve with a large enough effect; inconclusive = small, poorly fitted or top-dose-only effect, or another doubt; inactive = no such curve, though single readings can be large or run the other way.
SMILES,Pf growth 96h,SARS PLpro yeast,NS1 function inh,CHX counter,Shiga toxin inh,Pf growth 48h
COc1cnn(-c2ccc(C)cc2)c(=O)c1Cl,75%,2%,/,52*,79*,87%
COc1ccc(-c2cc(-c3n[nH]c(=S)n3-c3ccccc3OC)[nH]n2)cc1,17%,9%,-18%,2,6,32%
COC(=O)Nc1nc2ccc(C(=O)c3ccc(F)cc3)cc2[nH]1,/,-2%,/,11,8,/
Cc1ccc(/C=C/C(=O)c2ccccc(=O)c2O)c(C)c1,9.3µM*,?,-39%,20,30*,?
CCOC(=O)c1cc2c(nc1C)-c1cc(Cl)cc(Cl)c1OC2O (stereo not given),4.7µM*,-5%,6%,-1,-8,6.6µM*
Cc1ccc(/C=C2/N=C(c3ccccc3)NNC2=O)cc1,?,0%,-7%,-1,3,-28%
C[C@H](CCC(=O)O)C[C@H](C)C[C@H](C)C(=O)/C=C(\O)[C@H](C)C[C@H](C)C/C=C/[C@@H](C)[C@@H](O)[C@@H](C)[C@@H](O)C[C@@H]1CC[C@@](C)([C@H]2CC[C@@](C)([C@@H](C)O)O2)O1,/,/,/,-3,-3,/
C/C=C(\C)C(=O)O[C@H](c1cc2ccc(=O)oc2cc1OC)[C@@H](O)C(C)(C)O,25%,1%,/,/,/,20%
CC1(C)NC(=O)N(CCOCCOc2ccccc2-c2ccccc2)C1=O,0%,1%,/,2,-7,34%[5.75 µM]
COc1cc(NC(=O)c2noc3c2CCC3)c(OC)cc1Cl,462%,-3%,-9%,3,1,2.6µM*
O=S(=O)(c1cccc(F)c1)N1CCN(S(=O)(=O)c2ccc3c(c2)OCCO3)CC1,/,/,/,3,17,/
C[C@H](O)c1[nH]c2cc(F)ccc2c1[C@H](C)O,?,1%,14%,1,-1,?
O=C(NCc1ccccc1CN1CCCC1)c1cccc(N2CCCC2=O)c1,4.1µM*,0%,/,/,/,?
CCn1cc([N+](=O)[O-])c(C(=O)N2N=C3/C(=C/c4cccs4)CCCC3C2c2cccs2)n1 (stereo not given),?,2%,5%,0,-2,?
Cc1ccc(OCc2cc(C(=O)NC(C)Cc3cccnc3)no2)cc1C (stereo not given),19%,-4%,-51%,35*,98*,-1%
O=C(CSc1nnc2ccccn12)Nc1nsc(-c2ccccc2)n1,11%,3%,14%,19*,21,31%
CCOC(=O)C1CCCN(C(=O)c2cn(C)c3ccc(S(=O)(=O)N(C)C)cc3c2=O)C1 (stereo not given),0.93µM*,-2%,10%,-4,-3,/
COc1ccc(NC(=O)CN(C)C(=O)c2cc(-c3ccccc3)nc3ccccc23)cc1,-1%,/,/,/,/,?
O=C(CNC(=O)C12CC3CC(CC(C3)C1)C2)N1CCN(S(=O)(=O)c2cccs2)CC1,?,20%,1%,-3,-2,?
Cn1c(CCNC(=O)c2ccco2)nc2cc(NS(=O)(=O)c3ccc(Cl)cc3)ccc21,9.3µM*,1%,-47%,-4,27,?
Cc1ccc(C(=O)NNC(=O)c2ccc(S(=O)(=O)N3CCCCC3)cc2)cc1,/,-3%,/,/,/,/
COc1ccc(NC(=S)NCCc2ccccc2)c(C)c1,15µM*,-7%,-4%,9,1,?
CCCCOCC1CN(c2ccccc2)C(=O)CS1 (stereo not given),/,1%,?,-2,-11,3%
O=C(COC(=O)c1n[nH]c2ccccc12)NC1CCCCC1,/,-4%,/,/,/,/
CN(Cc1ccccc1)Cc1nc2c(c(=O)n(C)c(=O)n2C)n1CCc1ccccc1,/,/,-47%,/,/,/
SMILES,Pf growth 96h,SARS PLpro yeast,NS1 function inh,CHX counter,Shiga toxin inh,Pf growth 48h
CC(C)(C)c1ccc(C(=O)Nc2cccnc2)cc1,-19%,-20%,-42%,26*,30,193%
CCN(C(=O)c1cc2c(s1)-c1ccccc1OC2)c1cc(OC)ccc1OC,12µM*,-16%,3%,-3,15,?
CCc1ccc(CCC(=O)Nc2ccccc2C(=O)O)o1,?,-3%,-46%,40*,75*,-15%
COC(=O)/C(C#N)=C/c1c(N2CCN(c3cccc(Cl)c3)CC2)nc2c(C)cccn2c1=O,?,-4%,0%,-4,-9,?
O=C(O)c1cc[c]([Hg][S]c2ncnc3nc[nH]c23)cc1,/,/,-15%,/,/,/
COc1ccccc1CC(=O)N1CCCc2cc(C)ccc21,321%,-1%,-8%,3,10,9%
O=C(c1cc(COc2ccc(F)cc2Cl)on1)N1C[C@H]2CC[C@H]1C2,?,-11%,-43%,40*,66*,10%
Cc1sc2ncnc(NCC(c3ccco3)N3CCCC3)c2c1C (stereo not given),8.3µM*,12%,2%,-1,14,10µM*
CC(C)(O)C#Cc1ccc(C(=O)N2CCN(c3ccc(F)cc3)CC2)cc1,?,-5%,/,10,20,12%
CNS(=O)(=O)c1cn(CC(=O)NCc2ccc(OC)cc2)cc1S(=O)(=O)NC,26%,1%,-2%,-1,-5,12%
FC(F)(F)c1ccc2c(c1)NCC1CCCN21 (stereo not given),108%,-1%,16%,17*,40,225%
O=C(Nc1ccc(Br)cc1Cl)c1cnccn1,/,-1%,2%,19*,30,29%
COC(=O)c1c(C)[nH]c(O)c1C=Nc1ccc(C(C)C)cc1,38%,-25%,-35%,22*,39*,-23%
Cc1cc(NC(=O)C2CC(=O)OC2c2ccccc2)no1 (stereo not given),34%,3%,-1%,3,7,39%
COc1ccc(/C=N/N2CCN(c3ccc(Cl)cc3)CC2)cc1,63%,3%,18%,-2,/,74%
